Screening data deposited in PubChem by National Center for Advancing Translational Sciences (NCATS).
12-hLO inh – inhibitors of human 12-lipoxygenase (ALOX12); P18054; purified 12-hLO, xylenol orange hydroperoxide absorbance; Potency, µM (series often up to 57.1 µM), hits mostly inhibitors; actives 0.12% (n = 150,000); note: nearly all actives have a fitted effect of over 55% in size
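Purified human 12hLO (150 nM final) was preincubated with compounds for 15 min at room temperature in 25 mM Hepes pH 7.0, 0.01% Triton X-100, then reacted with 40 uM arachidonic acid for 30 min. Hydroperoxide was detected with ferrous iron/xylenol orange.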
15-hLO-2 inh – inhibitors of human 15-lipoxygenase 2 (ALOX15B); O15296; purified 15hLO-2, xylenol orange hydroperoxide absorbance; Potency, µM (titrated, usually from 57.1 µM), most hits filed as inhibitors; actives 0.56% (n = 110,000); note: nearly all actives have a fitted effect of over 60% in size
Target sequence (O15296 whole entry, looked up): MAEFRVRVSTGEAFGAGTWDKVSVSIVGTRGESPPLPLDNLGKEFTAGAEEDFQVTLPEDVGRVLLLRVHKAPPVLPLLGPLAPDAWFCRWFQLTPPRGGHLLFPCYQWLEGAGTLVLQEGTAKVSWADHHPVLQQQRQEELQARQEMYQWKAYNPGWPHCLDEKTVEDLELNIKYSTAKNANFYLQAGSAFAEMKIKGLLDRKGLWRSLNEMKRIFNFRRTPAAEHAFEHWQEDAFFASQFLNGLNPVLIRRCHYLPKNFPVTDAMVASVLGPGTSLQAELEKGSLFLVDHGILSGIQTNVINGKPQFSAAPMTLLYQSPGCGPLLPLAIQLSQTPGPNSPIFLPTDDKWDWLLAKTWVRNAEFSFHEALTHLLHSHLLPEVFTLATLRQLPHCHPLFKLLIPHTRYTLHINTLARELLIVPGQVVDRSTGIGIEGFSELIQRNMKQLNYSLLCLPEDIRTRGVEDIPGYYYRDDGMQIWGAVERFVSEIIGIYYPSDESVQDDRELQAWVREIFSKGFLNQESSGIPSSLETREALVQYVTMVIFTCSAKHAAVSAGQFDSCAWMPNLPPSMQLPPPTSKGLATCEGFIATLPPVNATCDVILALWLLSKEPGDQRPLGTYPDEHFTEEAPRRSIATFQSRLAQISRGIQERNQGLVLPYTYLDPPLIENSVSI
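Purified human 15hLO-2 (50 nM final) preincubated with compounds 15 min at room temperature in 25 mM Hepes pH 7.5, 0.01% Triton X-100, then 45 uM arachidonic acid added for 90 min; hydroperoxide detected via ferrous/xylenol orange, 573/405 nm absorbance ratio.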
Hits are given with their value; 0 = inactive; ? = inconclusive; - = not tested or not shown; [ ] = dose if it differs, or a comment. Shown is part of a subset that was picked to be rich in hits. Calls come from the whole dose curve; as a rule, active = well fitted curve in the direction sought with a large enough effect; inconclusive = small, poorly fitted or top-dose-only effect, or another doubt; inactive = no such curve, though single readings can be large; an effect the other way counts as inactive or inconclusive.

SMILES | 12-hLO inh | 15-hLO-2 inh
CCOC(=O)c1c(C)oc2c1c(C(c1cccnc1)N1CCN(C)CC1)c(O)c1ccccc12 (stereo not given) | 0 | 0
Cc1cccc(OCCn2c(S(=O)(=O)O)nc3ccccc32)c1 | 0 | 0
CCOC(=O)Cc1csc(-n2sc3ccccc3c2=O)n1 | 4.47µM | 1.26µM
CN(C)c1ccc(N/C=C/C(=O)C(C)(C)C)cc1 | 0 | 25µM
CCCn1c(SCC(=O)N2N=C3/C(=C/c4ccc(OC)cc4)CCCC3C2c2ccc(OC)cc2)n[nH]c1=O (stereo not given) | 0 | -
O=C1CCCC2=C1C(c1ccc(Br)cc1)c1c([nH]c(=S)[nH]c1=O)N2 (stereo not given) | ? | 31.6µM
COc1ccc(C2CC(=O)N3CN(c4ccc(C)c(Cl)c4)CSC3=C2C#N)cc1 (stereo not given) | 0 | 15.8µM
CCC(=O)/C=C1/Sc2ccccc2N1CC | 0 | -
O=C(Nc1ccc(Cl)cc1)c1cccs1 | 0 | 0
O=C(NC(=S)NCC1COc2ccccc2O1)c1ccccc1 (stereo not given) | 13µM | -
CCc1nnc(/N=C/c2c(O)n(-c3ccc(Cl)cn3)c(=O)c3ccccc23)s1 | 0 | -
CN(C)c1ccc(N/C=C/C(=O)c2ccccc2)cc1 | 0 | ?
C=C(c1ccc(O)cc1)c1ccc(O)cc1 | 0 | ?
Cc1nc(SCC(=O)N2CCCc3ccccc32)c2oc3ccccc3c2n1 | 0 | 0
Oc1c(Cl)cc(Cl)c2c1NCCC2 | ? | 5µM
CC1(C)CC(=O)C2=C(C1)N(Cc1ccco1)C(=O)C2(NC(=O)c1cccnc1)C(F)(F)F (stereo not given) | 0 | 0
CC1(C)NC(=O)N(CCCOc2ccccc2Br)C1=O | 0 | 0
FCCCOc1ccc(/C=N/OCc2ccc(Cl)cc2Cl)cc1 | 0 | 0
O=C(NC(NC(=O)c1ccccc1)C(=O)c1ccccc1)c1ccccc1 | 0 | -
Cc1cc(C)cc(NS(=O)(=O)c2ccc(NC(=S)Nc3ccccc3)cc2)c1 | 0 | -
O=C1N/C(=N\N=C\c2ccccn2)SC1Cc1cccc(SC(F)F)c1 (stereo not given) | 0 | -
Cc1ccc(SCCNC(=S)Nc2ccc(C)c(C)c2)cc1 | 25.1µM | -
COc1ccc(-c2c(C)nn(Cc3ccccc3)c2N)cc1 | 0 | 0
CC1CCN(S(=O)(=O)c2ccc(NC(=O)CN3CCN(c4ccccc4)CC3)cc2)CC1 | 0 | 0
CCOC(=O)c1c(C)nc2sccn12 | 0 | 0
SMILES | 12-hLO inh | 15-hLO-2 inh
O=C(Nc1nc(-c2ccccc2)ns1)c1cccs1 | 0 | 0
Cc1[nH]n(-c2ccccc2)c(=S)c1C=Nc1cccc([N+](=O)[O-])c1 | 31.6µM | 10µM
COc1ccc(-n2nnnc2/C=C\Nc2ccccc2C(=O)c2ccccc2)cc1 | 0 | 0
C#C[C@]1(O)CC[C@@H]2[C@H]3CCc4cc(OC)ccc4[C@@H]3CC[C@@]21C | 0 | 0
COc1cccc(C(=O)NC(=S)Nc2ccc(N3CCCC3)cc2)c1 | 16µM | 13µM
CN1C(=O)c2c(sc3c2CCCC3)NC1c1ccccc1O (stereo not given) | 0 | ?
Cc1ccc(NC(=O)CN(C)C(=O)COc2cccc3cccnc23)cc1 | 0 | -
COC(=O)[C@H](CCSC)NC(=O)Nc1cc(C)ccc1C | 0 | 0
COC(=O)c1ccc(NC(=O)CSCC(=O)OCC(=O)c2ccc(Br)cc2)cc1 | 0 | 0
Cc1cc(N2CCN(C3CCCCC3)CC2)nc2cccc(O)c12 | 0 | -
Cc1ccc(NC(=O)CN2C(=O)S/C(=C\c3cc(C)n(C)c3C)C2=O)cc1 | 0 | 16µM
O=C(NC(=S)Nc1ccc(N2CCOCC2)c(Cl)c1)C(c1ccccc1)c1ccccc1 | ? | 13µM
CCOC(=O)C1=C(C)Nc2ccc(C)cc2S1 | ? | 4µM
COc1ccc(C2CC(=O)N3CN(Cc4ccco4)CSC3=C2C#N)cc1 (stereo not given) | 0 | 0
CC(=O)NC1(c2cccc(F)c2)CCN(CC(=O)NC2CCCCC2)CC1 | 0 | 0
Cc1c(C(C)(C)C)c(C=S)n2ccccc12 | 0 | 15.8µM
CC(Oc1ccc(Cl)cc1Cl)C(=O)NC1=NN(c2ccccc2)C(=O)C1 (stereo not given) | 8.9µM | 7.9µM
CN1CCN(c2ncc3nc(-c4cc(F)cc(F)c4)c(=O)n(CCC#N)c3n2)CC1 | - | 20µM
CCN(CC)C(C)CN1c2ccccc2Sc2ccccc21 (stereo not given) | 13µM | 13µM
Cc1cccc(OCCn2c(=S)[nH]c3ccccc32)c1 | 28.2µM | -
O=C(O)c1cc(NCc2ccc3c(c2)OCO3)ccc1N1CCOCC1 | 0 | 0
COc1cc(NC(=S)NCCC(c2ccccc2)c2ccccc2)cc(OC)c1 | 22.4µM | -
O=C1NCCCc2c1oc1ccc(O)cc21 | 0 | ?
CC1(C)CSC(=NCc2ccccc2)N1C(=O)c1cccc([N+](=O)[O-])c1 | 0 | -
O=C(NCc1cccs1)c1ccc2c(c1)OCCO2 | 0 | 0
SMILES | 12-hLO inh | 15-hLO-2 inh
CN=C1N[C@H](c2ccccc2)N(c2ccccc2)S1 | ? | 25.1µM
O=C(/C=C/c1ccco1)Nc1ccc(N2CCCC2)cc1 | 0 | -
O=C(c1ccc2c(c1)OCO2)N1CCN(c2ccccc2)CC1 | 0 | 0
O=c1c2cc(Cl)ccc2oc2nc3n(c(=O)c12)CCCS3 | 0 | 0
O=C(c1ccccc1)N1CCN(c2ccc(NCc3ccc4c(c3)OCO4)cc2)CC1 | ? | 20µM
Cc1cc(-c2csc(NC(=O)c3cc4ccccc4o3)n2)c(C)n1C | 0 | -
O=C(Nc1ccc(NC(=S)NC(=O)c2cccs2)cc1)c1ccccc1 | 0 | -
O=C(NCC1COc2ccccc2O1)c1ccccc1 (stereo not given) | 0 | 0
Cc1ccc(S(=O)(=O)N2CCN(C(=O)Cc3ccccc3)CC2)cc1 | 0 | 0
O=C1N=C(c2ccccc2)S/C1=C\c1cccs1 | 0 | 10µM
Cc1c(Cl)cccc1NC(=S)NCCC(C)C | 0 | ?
Cc1c(Cl)cccc1NC(=S)NCC(C)C | 0 | -
Cn1c(N)c(C(=O)COC(=O)CN2C(=O)c3ccccc3C2=O)c(=O)n(C)c1=O | 0 | -
O=C(CN(Cc1ccccc1)S(=O)(=O)c1ccc(S(=O)(=O)N2CCOCC2)cc1)Nc1ccccc1 | 0 | -
O=c1c(CCc2ccccc2)nc2cncnc2n1Cc1ccccc1 | - | 0
S=C1NCCc2ccccc2C1c1ccccc1Cl (stereo not given) | 0 | -
CCOC(=O)Cc1csc(SCn2nnc3ccccc3c2=O)n1 | 0 | 0
Oc1ccc(Nc2nc(-c3ccc4ccccc4c3)cs2)cc1 | 0 | 0
Cc1cc(O)c2c(c1O)C(=O)c1c(O)cc(C)c(O)c1C2=O | 0 | 0
CNC(=S)NCCC(c1ccccc1)c1ccccc1 | 0 | -
Cc1ccc(C(=O)N2CCN(c3ccc(NC(=S)NC(=O)Cc4ccccc4)cc3)CC2)cc1 | ? | 13µM
Cc1ccc(N=CC=C2OC(C)(C)C(C)(C)O2)cc1 | 0 | -
CCOc1ccc(NC(=O)NCCCn2c(C)nc3cc(C)c(C)cc32)cc1 | 0 | 0
CSCCOC(=O)C1=C(C)Nc2ccc(C)cc2S1 | 0 | 5µM
O=[N+]([O-])c1ccc2c(N=Nc3ccc4ccccc4c3O)c(O)cc(S(=O)(=O)O)c2c1 | ? | 4µM
Fc1ccc(Nc2ncnc3sc4c(c23)CCC4)cc1F | 0 | -
C/C=C(/C(=C/C)c1ccc(O)cc1)c1ccc(O)cc1 | ? | 15.8µM
O=C(CSc1ncn[nH]1)Nc1ccc(Br)cc1F | 0 | 0
CC(=O)N1CCN(c2ccc(NCc3ccc4c(c3)OCO4)cc2)CC1 | ? | 13µM
